Measurements reported in PubChem BioAssay AID1159580 (chemical genetic matrix, 2015).
The campaign covered roughly 5,500 compounds. About 2,000 (36%) were called active. Roughly 18% stayed inconclusive and do not appear here. Cut-off read from the data, not from the text of the source: active = normalized growth mostly below about 0.91 (no sharp cut-off); inconclusive = no clear call, values can overlap the other calls; inactive = mostly above about 0.92. The list shows a part of the results.

Assay: chemical genetic growth profiling, strain panel (AID 1159580);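 note: tested at 20 µM; growth read once vehicle control cultures reached saturation at 30 °C; 1 = growth at the plate median or of vehicle wells; lower values mean less growth of the strain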
Conditions: growth OD

Measured: normalized growth

C[C@H](N)[C@H](O)c1ccc(O)c(O)c1
inactive: S. cerevisiae deletion strains, locus YJR066W, strain TOR1, hits give low values 0.948 | S. cerevisiae deletion strains, locus YJR075W, strain HOC1, hits give low values 0.993 | S. cerevisiae deletion strains, locus YKL009W, strain mrt4, hits give low values 0.994 | S. cerevisiae deletion strains, locus YKL068W, hits give low values 0.986 | S. cerevisiae deletion strains, locus YKL085W, strain MDH1 (second series), hits give low values 0.983 | S. cerevisiae deletion strains, locus YKL085W, strain MDH1, hits give low values 0.983 | S. cerevisiae deletion strains, locus YKL160W, strain elf1, hits give low values 0.981 | S. cerevisiae deletion strains, locus YKR001C, strain vps1, hits give low values 0.978 | S. cerevisiae deletion strains, locus YKR026C, strain gcn3, hits give low values 1 | S. cerevisiae deletion strains, locus YKR091W, strain srl3, hits give low values 0.998 | S. cerevisiae deletion strains, locus YLL001W, strain dnm1, hits give low values 0.954 | S. cerevisiae deletion strains, locus YLL026W, hits give low values 1.01 | S. cerevisiae deletion strains, locus YLL041C, strain sdh2, hits give low values 1.01 | S. cerevisiae deletion strains, locus YLR027C, strain aat2, hits give low values 1.01 | S. cerevisiae deletion strains, locus YLR039C, strain RIC1, hits give low values 0.959 | S. cerevisiae deletion strains, locus YLR058C, strain SHM2, hits give low values 0.993 | S. cerevisiae deletion strains, locus YLR102C, strain apc9, hits give low values 0.988 | S. cerevisiae deletion strains, locus YLR113W, strain HOG1, hits give low values 0.967 | S. cerevisiae deletion strains, locus YLR221C, strain rsa3, hits give low values 0.979 | S. cerevisiae deletion strains, locus YLR258W, strain gsy2, hits give low values 0.996 | S. cerevisiae deletion strains, locus YLR262C, strain YPT6 (second series), hits give low values 0.974 | S. cerevisiae deletion strains, locus YLR262C, strain YPT6, hits give low values 1.04 | S. cerevisiae deletion strains, locus YLR268W, strain sec22, hits give low values 0.969 | S. cerevisiae deletion strains, locus YLR320W, strain mms22, hits give low values 1.01 | S. cerevisiae deletion strains, locus YLR330W, strain CHS5, hits give low values 0.995 | S. cerevisiae deletion strains, locus YLR342W, strain FKS1 (second series), hits give low values 0.968 | S. cerevisiae deletion strains, locus YLR342W, strain FKS1, hits give low values 1.01 | S. cerevisiae deletion strains, locus YLR357W, strain rsc2, hits give low values 0.983 | S. cerevisiae deletion strains, locus YLR370C, strain arc18, hits give low values 1 | S. cerevisiae deletion strains, locus YLR371W, strain rom2, hits give low values 0.963 | S. cerevisiae deletion strains, locus YLR384C, strain iki3, hits give low values 0.998 | S. cerevisiae deletion strains, locus YLR418C, strain cdc73, hits give low values 0.948 | S. cerevisiae deletion strains, locus YML016C, strain PPZ1, hits give low values 0.994 | S. cerevisiae deletion strains, locus YML032C, strain rad52, hits give low values 0.988 | S. cerevisiae deletion strains, locus YML120C, strain ndi1, hits give low values 0.985 | S. cerevisiae deletion strains, locus YML124C, strain tub3, hits give low values 0.994 | S. cerevisiae deletion strains, locus YMR058W, strain fet3, hits give low values 1 | S. cerevisiae deletion strains, locus YMR078C, strain ctf18, hits give low values 0.973 | S. cerevisiae deletion strains, locus YMR125W, strain sto1, hits give low values 0.994 | S. cerevisiae deletion strains, locus YMR129W, hits give low values 1 | S. cerevisiae deletion strains, locus YMR205C, strain PFK2, hits give low values 0.994 | S. cerevisiae deletion strains, locus YMR223W, strain ubp8, hits give low values 0.953 | S. cerevisiae deletion strains, locus YMR231W, strain pep5, hits give low values 0.999 | S. cerevisiae deletion strains, locus YMR263W, strain SAP30, hits give low values 0.997 | S. cerevisiae deletion strains, locus YMR307W, strain GAS1, hits give low values 0.95 | S. cerevisiae deletion strains, locus YNL067W, strain RPL9B, hits give low values 1 | S. cerevisiae deletion strains, locus YNL071W, strain lat1, hits give low values 1.02 | S. cerevisiae deletion strains, locus YNL183C, strain NPR1, hits give low values 0.963 | S. cerevisiae deletion strains, locus YNL209W, strain ssb2, hits give low values 0.991 | S. cerevisiae deletion strains, locus YNL233W, strain BNI4, hits give low values 0.987 | S. cerevisiae deletion strains, locus YNL248C, strain rpa49, hits give low values 0.995 | S. cerevisiae deletion strains, locus YNL250W, strain rad50, hits give low values 0.967 | S. cerevisiae deletion strains, locus YNL271C, strain bni1, hits give low values 0.964 | S. cerevisiae deletion strains, locus YNL298W, strain CLA4, hits give low values 0.966 | S. cerevisiae deletion strains, locus YNL307C, strain MCK1, hits give low values 0.979 | S. cerevisiae deletion strains, locus YNL322C, strain KRE1 (second series), hits give low values 0.991 | S. cerevisiae deletion strains, locus YNR049C, strain mso1, hits give low values 1 | S. cerevisiae deletion strains, locus YNR052C, strain pop2, hits give low values 0.963 | S. cerevisiae deletion strains, locus YOL006C, strain TOP1, hits give low values 0.878 | S. cerevisiae deletion strains, locus YOL012C, strain htz1 1.03 | S. cerevisiae deletion strains, locus YOL147C, strain pex11, hits give low values 0.983 | S. cerevisiae deletion strains, locus YOR001W, strain rrp6, hits give low values 1.02 | S. cerevisiae deletion strains, locus YOR061W, strain CKA2, hits give low values 0.996 | S. cerevisiae deletion strains, locus YOR069W, strain VPS5, hits give low values 0.99 | S. cerevisiae deletion strains, locus YOR070C, strain gyp1, hits give low values 1 | S. cerevisiae deletion strains, locus YOR080W, strain dia2, hits give low values 1.01 | S. cerevisiae deletion strains, locus YOR083W, strain WHI5, hits give low values 0.981 | S. cerevisiae deletion strains, locus YOR106W, strain vam3, hits give low values 0.976 | S. cerevisiae deletion strains, locus YOR136W, strain idh2, hits give low values 0.991 | S. cerevisiae deletion strains, locus YOR144C, strain elg1, hits give low values 0.984 | S. cerevisiae deletion strains, locus YOR184W, strain ser1, hits give low values 0.977 | S. cerevisiae deletion strains, locus YOR231W, strain MKK1, hits give low values 1.01 | S. cerevisiae deletion strains, locus YOR265W, strain rbl2, hits give low values 1 | S. cerevisiae deletion strains, locus YOR270C, strain vph1, hits give low values 1.02 | S. cerevisiae deletion strains, locus YOR290C, strain snf2, hits give low values 0.958 | S. cerevisiae deletion strains, locus YOR316C, strain cot1, hits give low values 0.986 | S. cerevisiae deletion strains, locus YPL051W, strain arl3, hits give low values 0.976 | S. cerevisiae deletion strains, locus YPL078C, strain atp4, hits give low values 0.989 | S. cerevisiae deletion strains, locus YPL106C, strain sse1, hits give low values 0.959 | S. cerevisiae deletion strains, locus YPL240C, strain hsp82, hits give low values 1.01 | S. cerevisiae deletion strains, locus YPL241C, strain CIN2, hits give low values 1 | S. cerevisiae deletion strains, locus YPL256C, strain CLN2, hits give low values 0.992 | S. cerevisiae deletion strains, locus YPR119W, strain clb2, hits give low values 0.982 | S. cerevisiae deletion strains, locus YPR141C, strain kar3, hits give low values 0.975 | S. cerevisiae deletion strains, locus YPR163C, strain tif3, hits give low values 0.986 | S. cerevisiae deletion strains, locus YPR167C, strain met16, hits give low values 0.993 | S. cerevisiae deletion strains, strain wtn01, hits give low values 0.971 | S. cerevisiae strains, strain wild type, hits give low values 1.01
